Compounds with a hit are over-represented: about 3.1% of the library has one in this group of screens.
TexasRed fluor: counter-screen for TRb-SRC2 inhibitors: fluorescence interference | TRb/SRC2 Texas Red total fluorescence interference | AID 1479 | Potency, µM (titrated, usually from 106 µM), for the others: at the top dose fluorescence change, negative = quenching | hit rate 0.29% among 280,000; active = well fitted curve in either direction with a large enough effect; inconclusive = small, poorly fitted or top-dose-only effect
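Human TRβ ligand-binding domain (0.6 uM) and Texas Red SRC2 peptide (20 nM) in Tris buffer with 1 uM T3 and 5% DMSO were incubated with pinned compound for 5 hr at ambient temperature. Total fluorescence was computed as S + 2P (555/632 nm).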
Tau fluor cs: counter-screen for tau fibril formation inhibitors; hit rate 0.93% among 280,000; tau K18 P301L Alexa594 fluorescence, heparin fibrillization; AID 1463; Potency, µM (highest dose often 57.7 µM), for inactives: at the highest dose activity change, negative = decrease; note: nearly all actives have a fitted effect of over 55% in size
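Human K18 P301L tau (15 uM unlabeled plus 0.24 uM Alexa 594-labeled, final) in 100 mM sodium acetate pH 7 was mixed with compound and 20 uM heparin and incubated 6 hr at 37 C.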
TRb SRC2 PPI: TRbeta-SRC2 interaction inhibition; TRbeta-SRC2 peptide binding, fluorescence polarization; receptor liganded with 1 µM T3; Potency, µM (top dose mostly 106 µM), for inactives: at the highest dose activity change, negative = inhibition, most hits filed as inhibitors; P10828; AID 1469; hit rate 0.065% among 280,000;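 note: plate controls were bound peptide for no effect and peptide without receptor for full effect; nearly all actives have a fitted effect of over 50% in size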
Target sequence (P10828 whole entry, looked up): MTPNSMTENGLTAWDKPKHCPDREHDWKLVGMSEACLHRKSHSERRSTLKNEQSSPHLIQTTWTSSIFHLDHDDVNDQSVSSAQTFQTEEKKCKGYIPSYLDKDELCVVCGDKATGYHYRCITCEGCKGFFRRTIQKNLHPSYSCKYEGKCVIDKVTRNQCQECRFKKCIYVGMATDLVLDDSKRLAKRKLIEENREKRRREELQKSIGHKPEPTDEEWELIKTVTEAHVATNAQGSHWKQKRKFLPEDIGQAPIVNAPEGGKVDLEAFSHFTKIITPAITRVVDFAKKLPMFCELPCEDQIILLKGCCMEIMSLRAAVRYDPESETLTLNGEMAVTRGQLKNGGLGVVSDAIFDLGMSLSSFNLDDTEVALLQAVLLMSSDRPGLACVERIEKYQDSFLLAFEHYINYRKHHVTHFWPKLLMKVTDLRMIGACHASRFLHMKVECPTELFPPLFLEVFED
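Fluorescence polarization of 20 nM Texas Red SRC2 peptide (20-aa NR interaction domain) bound to 0.6 uM human TRb ligand-binding domain, with 1 uM T3, after 5 hr at ambient temperature; inhibition seen as decreased polarization.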
Tau fibril ThT: blocks human tau fibril formation measured by thioflavin T; P10636; recombinant tau K18 P301L (four-repeat tau fragment), heparin-induced fibrillization, ThT fluorescence; Potency, µM (doses to about 57.4 µM), inactives show at the highest dose activity, negative = inhibition, usual class: inhibitors; hit rate 2.1% among 270,000; note: nearly all actives have a fitted effect of over 55% in size
Target sequence (P10636 561-689 P618L limits assumed): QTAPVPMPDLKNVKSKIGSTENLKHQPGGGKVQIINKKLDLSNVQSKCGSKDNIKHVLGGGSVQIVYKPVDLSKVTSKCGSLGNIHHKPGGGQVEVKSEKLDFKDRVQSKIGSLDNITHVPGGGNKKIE
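Heparin-induced fibrillization of the P301L-mutant K18 repeat-domain fragment of human tau was followed by ThT binding in quantitative high-throughput format.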
Tau FP inhib: inhibitors of human tau fibril formation; hit rate 0.39% among 280,000; P10636; AID 1468; K18 P301L tau heparin fibrillization, Alexa594 FP, 6 h; Potency, µM (series often up to 57.7 µM), for inactives: at the highest dose activity, negative = inhibition, actives largely listed as inhibitors; note: nearly all actives have a fitted effect of over 55% in size
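Human K18 P301L fragment (15 uM unlabeled plus 0.24 uM Alexa 594-labeled) in 100 mM sodium acetate pH 7 with compound, aggregation induced by 20 uM heparin for 6 hr at 37 C. ThT (30 uM) added for 1 hr, then Alexa 594 FP read.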
The depositor's hits bear a star; ? = inconclusive; / = not tested or not shown; [ ] = dose if it differs, or a comment. Unless noted, calls come from the whole dose curve; as a rule, active = well fitted curve in the direction sought with a large enough effect; inconclusive = small, poorly fitted or top-dose-only effect, or another doubt; inactive = no such curve, though single readings can be large; an effect the other way counts as inactive or inconclusive. Unless noted, % is set by controls: 0 for no effect and ±100 for the full control effect; potency is the fitted concentration of half-maximal effect.

SMILES	TexasRed fluor	Tau fluor cs	TRb SRC2 PPI	Tau fibril ThT	Tau FP inhib
CC1(C)C(=O)NC(=O)N1CO	2%[201 µM]	/	13%[201 µM]	/	/
COc1ccc(-n2nc([N+](=O)[O-])c(=NCCC3=CCCCC3)n2O)cc1	-1%	?	0%	7.9µM*	15%
COc1ccc(CCN2C(=O)CC(Nc3ccc(N4CCOCC4)cc3)C2=O)cc1OC (configuration not stated)	3%	-13%	2%	13µM*	5%
N#Cc1c(N)sc(=S)c2c1CCN(Cc1ccccc1)C2	?	?	?	1.3µM*	?
CCOc1ccc(NC(=O)c2c(NCc3cccnc3)sc3c2CCC(C)C3)cc1 (configuration not stated)	-16%	?	-7%	16µM*	-11%
CCCCCOC(=O)CSc1nc2sc3c(c2c(=O)n1-c1ccccc1)CC(C)(CC)OC3 (configuration not stated)	-5%	-10%	4%	-16%	0%
CN(C)c1ccc(NC(=O)Nc2cccc(Cl)c2)cc1	-3%	14µM*[quencher]	-11%	13µM*	10%
Cn1ccc2cc(NC(=O)Nc3cccnc3)ccc21	-6%	14µM*[quencher]	-8%	?	?
Nc1c(Cl)ncnc1N/N=C/c1ccc2ccccc2n1	-6%	-30%	0%	4µM*	10%
CN(C)CCNC(=O)c1ccc(-n2c(-c3ccccc3)cc3c2CCCCC3)cc1	3%	?	3%	1%	22µM*
Cn1c(=O)c2sccc2n2c(CCCC(=O)Nc3ccc(F)c(F)c3)nnc12	-2%	-8%	7%	-3%	-3%
Cc1ccc(NNC(=O)C(O)(c2cccc(C(F)(F)F)c2)c2cccc(C(F)(F)F)c2)cc1	-8%	13µM*[quencher]	0%	-18%	1%
COC(=O)c1c(Oc2ccc(OC)cc2)nnc(-c2ccccc2)c1-c1ccccc1	794µM*[quencher]	-27%	-8%	-14%	-5%
O=C(Nc1cccc(Cl)c1)Nc1sccc1-c1nc2ccccc2s1	6%	14µM*[quencher]	6%	?	?
CCN(CC)c1ccc(/C=C2/C(=O)c3ccc(C(=O)O)cc3C2=O)cc1	?	-11%	29%	3.2µM*	?
CC[C@@H]1C(c2ccccc2)=NN(c2ccc(Br)cc2)[C@H]1C(=O)N1CCOC1=O	4%	7.9µM*[quencher]	9%	?	11%[81.3 µM]
COCCNC(=O)Cn1c(-c2cccs2)cc2cc(Cl)ccc21	126µM*[quencher]	-4%	-20%	1%	2%
CCOCCCNC(=O)c1ccc(-n2c(-c3ccccc3)cc3c2CCCC3)cc1	-2%	?	-7%	?	-6%
NC(=O)C[C@@H](N)C(=O)O	-1%	-3%	1%	1%	6%
CCCn1c(-c2ccc(F)cc2)nc2c(NCCN3CCCCC3)nc(C)nc21	2%	-9%	2%	-5%	-5%
COc1ccc(-c2cnnc(N/N=C/c3ccc(C)o3)n2)cc1	-3%	-30%	0%	2.8µM*	9%
O=C(CN1C(=O)NC(Cc2c[nH]c3ccccc23)C1=O)Nc1cccc(S(=O)(=O)N2CCCCCC2)c1 (configuration not stated)	-1%	14µM*[quencher]	-2%	-4%	-10%
COC(=O)C1(Cc2ccccc2)C=C2C(=C(c3ccccc3)C(=O)C2C)CN1 (configuration not stated)	1%	-7%	9%	-6%	0%
NC(CSS(=O)(=O)O)=NCCC12CC3CC(CC(O)(C3)C1)C2	-1%	-12%	-24%	3.5µM*	?
N#C/C(=C\c1ccc(Cl)cc1)c1nc(-c2cc3c(ccc4ccccc43)oc2=O)cs1	-11%	-6%	-3%	-4%	-5%
SMILES	TexasRed fluor	Tau fluor cs	TRb SRC2 PPI	Tau fibril ThT	Tau FP inhib
COc1ccc(COc2cc(-c3cccc(OC)c3)nc3ccc(N)cc23)cc1	-5%	13µM*[quencher]	4%	?	?
CCCCc1ccc(NC(=S)Nc2ccc(Nc3ccc(OC)cc3)cc2)cc1	0%	7.9µM*[quencher]	7%	8.9µM*	?
NS(=O)(=O)c1ccc(N=Nc2ccc(=O)[nH]c2O)cc1	-4%	-16%	5%	16µM*	-22%
COc1cc(N=c2ssnc2Cl)cc(OC)c1	-5%	-9%	1%	-1%	3%
S=c1[nH]nc(-c2n[nH]c3c2CCC3)n1/N=C/C=C/c1ccco1	-6%	-24%	-7%	22µM*	?
CC(=O)Nc1ccc(C2=NNC(=Nc3cccc(S(=O)(=O)N(C)C)c3)SC2)cc1	-10%	14µM*[quencher]	-4%	7.9µM*	?
CCCNC(=O)C1CCN(c2ncnc3c2nc2n3CCCCC2)CC1	4%	1%	1%	-3%	-4%
CC(=O)Oc1cccc(/C=C2\Sc3ccccc3C2=O)c1	-7%	?	5%	10µM*	-8%
COc1cc(/C=N/Nc2ccc(C(F)(F)F)cn2)cc(OC)c1O	1%	-23%	4%	?	4%
COc1cccc(-c2nc3c(c(SCc4ccccc4)n2)Cc2c(CO)cnc(C)c2O3)c1	-1%	5%	-8%	-6%	10%
Cc1ccc(CNC(=O)Cn2ccn(-c3ccc(C)c(C)c3)c(=O)c2=O)cc1	-23%	-8%	-1%	-3%	-10%
Cc1[nH]c2ccccc2c1/C=N/n1cnnc1	-4%	3%	-10%	-1%	1%
COc1ccc(NC2=Nc3cccc4cccc2c34)cc1OC	-4%	?	-10%	13µM*	3%
O=C(Nc1ccc([N+](=O)[O-])cc1)Nc1ccc(N2CCOCC2)c2nonc12	-4%	?	?	0.89µM*	-4%
COc1cc([N+](=O)[O-])ccc1NC(=O)Oc1ccc(NC(C)=O)cc1	1%	-5%	7%	-9%	0%
N#CCCCN1C(=O)C(=C(C#N)C#N)c2ccccc21	2%	?	-1%	32µM*	?
CCCc1nnc(NC(=O)Cc2coc3c(C)c(C)ccc23)s1	-2%	-1%	-1%	4%	0%
CCN=C1S/C(=C\c2ccc(-c3cccc(C(=O)O)c3)o2)C(=O)N1CC	2%	2%	2%	1%	2%
COc1ccc(N(Cc2cccs2)C(=O)Nc2cccc(Cl)c2)cc1	-3%	-28%	-7%	-5%	5%
Cc1ccc(-c2nn(-c3ccccc3)cc2C(=O)Nc2ccc(C)c(S(=O)(=O)N3CCOCC3)c2)cc1	4%	?	1%	-1%	16µM*
O=C1N=C(N2CCOCC2)SC1=C1CCCCC1	0%	3%	-5%	-5%	0%

Screens from PubChem BioAssay.
